PubChem BioAssay (EPA / NIEHS)
Values joined by “and” are separate entries in the source; they are usually repeats but may differ in a detail not shown here. Equal entries are not always repeated. Inconclusive results are not listed. Some structures have more than one record in an assay (separate samples or runs), and their calls can disagree. Active and inactive are the calls of the source. How the source made its calls, unless noted: active means hit-call score of the fitted dose curve at least 0.9, where 1 is the maximum; inactive means score below 0.9.

Assays:
[1] = read-out: Collagen I, COL1A1 (gene 1277); assay: BSK_MyoF_CollagenI: BioMAP Diversity Plus: MyoF Assay for Collagen I Biomarker Activity (AID 2284238); settings: primary human lung fibroblasts
Outline: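 Human lung fibroblasts were exposed to test chemical for 24 h, then Collagen I was quantified by ELISA. Activity was fitted in the increasing direction against DMSO as the negative control and baseline.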

[2] = read-out: Collagen III, COL3A1 (gene 1281); assay: BSK_MyoF_CollagenIII: BioMAP Diversity Plus: MyoF Assay for Collagen III Biomarker Activity (AID 2284239); settings: primary human lung fibroblasts
Outline: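 Human lung fibroblasts were dosed with chemicals and, 24 hours later, collagen III was measured by ELISA. Activity was fitted in the positive direction against the DMSO negative-control baseline.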

[3] = CCTE_Mundy_HCI_hNP1_Casp3_7: CCTE's Caspase-Glo 3/7 Assay in human neuroprogenitor cells for Apoptosis, Mundy Lab (AID 2284240)
Outline: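 Neuroepithelial-lineage stem cells from WA09 embryonic cells were treated with chemicals after 40–44 h of culture. Twenty-four hours later, caspase-3/7 activation was detected luminescently after a 30 min room-temperature reagent step, with DMSO as baseline.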

[4] = read-out: Interleukin 17F (IL17F), IL17F (gene 112744); assay: BSK_BT_xIL17F: BioMAP Diversity Plus: BT Assay for Interleukin 17F (IL17F) Biomarker Activity (AID 2284243); settings: primary human B cells with PBMC
Outline: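 B cell/PBMC co-culture (human primary), 24 h compound exposure; sIL-17F by Luminex xMAP; gain-of-signal fit vs DMSO baseline.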

[5] = read-out: Interleukin 2 (IL2), IL2 (gene 3558); assay: BSK_BT_xIL2: BioMAP Diversity Plus: BT Assay for Interleukin 2 (IL2) Biomarker Activity (AID 2284245); settings: primary human B cells with PBMC
Outline: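 The BT system combines human B cells with peripheral blood mononuclear cells. Twenty-four hours after chemical dosing, secreted IL-2 was measured with xMAP bead technology, and responses were analyzed as increases over DMSO controls.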

[6] = read-out: Basic fibroblast growth factor (bFGF), FGF2 (gene 2247); assay: BSK_MyoF_bFGF: BioMAP Diversity Plus: MyoF Assay for Basic fibroblast growth factor (bFGF) Biomarker Activity (AID 2284246); settings: primary human lung fibroblasts
Outline: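 Chemicals are added to human lung fibroblast cultures and incubated 24 h. bFGF is then measured by ELISA, while parallel cultures receive SRB staining for total protein as a cytotoxicity check. Data are fitted upward against DMSO.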

[7] = CCTE_Mundy_HCI_hNP1_CellTiter: CCTE's Cell Titer-Glo 2 Assay in human neuroprogenitor cells for Viability, Mundy Lab (AID 2284241; active means hit-call score of the fitted dose curve at least 0.9, where 1 is the maximum;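 on AC50: a hit is a drop in ATP luminescence versus DMSO meaning reduced viability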)
Outline: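 Measures ATP content in human neural progenitors derived from WA09 embryonic cells. Read-out at 26.5 hours after dosing, with DMSO serving as the negative control and baseline.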

[8] = CCTE_Mundy_HCI_Cortical_NOG_BPCount: CCTE's Neurite Outgrowth Assay in rat cortical cells for Branch Point Count, Mundy Lab (AID 2284237);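 on AC50: branch points counted about two days after chemical exposure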
Description: CCTE_Mundy_HCI_Cortical_NOG is a multiplexed, cell-based-readout assay that uses rat primary cortical cells with measurements taken at 50.33 hours after chemical dosing in a microplate: 96-well plate.CCTE_Mundy_HCI_Cortical_NOG_BPCount is one of four components of the CCTE_Mundy_HCI_Cortical_NOG assay. It measures neurite outgrowth related to the number of branch points using High Content Imaging of fluorescently labelled markers.[…] Using a type of morphology reporter, loss -of-signal activity can be used to understand developmental effects.
Exposure starts 2 hours post-plating by adding 10 ul of the working solution to 90 ul of media in the wells for a 1/10 dilution. Forty-eight hours after chemical treatment cells are fixed by direct addition of 100 ul of warm (37C) Dulbecco's phosphate buffered saline (DPBS) fixative solution containing 8% paraformaldehyde, 8% sucrose, and 0.1% of 3 mg/ml Hoechst 33342 into each well. Primary antibodies are prepared by dilution in Immunocytochemical Staining Buffer (ISB), 10X Dulbecco's PBS, 0.1% Saponin, 5% Bovine Serum Albumin, 0.5% NaN3 (Sodium Azide) and betaIII-tubulin (rabbit anti-betaIII-tubulin, 1:800) followed by Alexa Fluor-488 secondary (1:500) to label neuronal cell bodies and neurites. A Cellomics ArrayScan VTi HCS Reader is used for automated image acquisition and analysis of neurite outgrowth.

[9] = CCTE_Mundy_HCI_Cortical_Synap_Neur_Matur_NeuronCount: CCTE's Synaptogenesis and Neurite Maturation Assay in rat cortical cells for Neuron Count, Mundy Lab (AID 2284242; active means hit-call score of the fitted dose curve at least 0.9, where 1 is the maximum;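 on AC50: neuron number from Hoechst nuclei and MAP2 staining by high-content imaging; hits reduce neuron count versus DMSO baseline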)
Outline: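 Cortical cells from rat are plated, treated with AraC at DIV 5, and exposed to test chemicals with a media change at DIV 7. At DIV 12 they are fixed and immunostained (MAP2, synaptophysin), and imaged neuron counts are compared against DMSO controls.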

[10] = CCTE_Mundy_HCI_Cortical_NOG_NeuronCount: CCTE's Neurite Outgrowth Assay in rat cortical cells for Neuron Count, Mundy Lab (AID 2284236; active means hit-call score of the fitted dose curve at least 0.9, where 1 is the maximum;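 further: neurons counted by imaging betaIII-tubulin and Hoechst stained cortical cells; cells exposed to compound for about 48 hours before fixation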)
Outline: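 Read-out: neuron number by high-content imaging of betaIII-tubulin (Alexa Fluor-488) and Hoechst-labelled rat primary cortical cells.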

Measured: AC50

OCC(F)(F)OC(F)(F)C(F)(F)OC(F)(F)C(F)(F)OC(F)(F)F
active: [1] 39.9 µM and 22.1 µM | [2] 19.7 µM and 23.9 µM | [4] 30 µM and 22.2 µM | [5] 53.9 µM and 23.4 µM
inactive: [3] | [6]

C=CC(=O)OCC(F)(F)C(F)F
inactive: [2] | [3] | [7] | [6]
active: [1] 46.7 µM and 44.9 µM | [2] 48.7 µM | [4] 12.4 µM and 21.8 µM | [5] 30.6 µM and 34.5 µM

FC(F)(F)C(F)(C(F)(F)F)C(F)(F)C(F)(F)CC1CO1 (stereo not drawn)
not listed: [8] | [9] | [10]
inactive: all other assays above

CCC1(c2ccccc2)C(=O)N=C(O)NC1=O (stereo not drawn)
inactive: [8] | [3] | [7] | [9]

N#Cc1c(-c2ccc(Cl)cc2)[nH]c(C(F)(F)F)c1Br
inactive: [6]
active: [1] 0.899 µM | [2] 0.63 µM | [4] 1.63 µM | [5] 10.1 µM

CCOP(=S)(OCC)SCSc1ccc(Cl)cc1
inactive: [1] | [2] | [4] | [5] | [6]

CCCCC(CC)COP(=O)(Oc1ccccc1)Oc1ccccc1 (stereo not drawn)
active: [1] 9.47 µM | [2] 9.45 µM | [4] 20 µM | [5] 20 µM | [6] 12.3 µM
inactive: [8]

O=C(O)C=CC(F)(C(F)(F)F)C(F)(F)F
active: [4] 0.219 µM
inactive: [1] | [2] | [3] | [7] | [4] | [5] | [6]

CCOc1ccc(C(C)(C)COCc2cccc(Oc3ccccc3)c2)cc1
inactive: [8] | [3] | [7]
active: [9] 15 µM

O=C(O)C(F)(F)OC(F)(F)C(F)(F)OC(F)(F)C(=O)O
not listed: [8] | [9] | [10]
inactive: all other assays above

COP(=O)(O)OC
inactive: [1] | [2] | [4] | [5] | [6]

O=P1(N(CCCl)CCCl)NCCCO1 (stereo not drawn)
inactive: [10] | [8] | [3] | [7]

Cc1ccc2c(c1N)C(=O)c1ccccc1C2=O
active: [2] 1.43 µM | [4] 20 µM
inactive: [1] | [5] | [6]

CCOP(=S)(OCC)SCn1nnc2ccccc2c1=O
inactive: [1] | [2] | [5] | [6]
active: [4] 24 µM

CCOP(=S)(OCC)SCS(=O)(=O)CC
inactive: [1] | [2] | [4] | [5] | [6]

O=C(O)C(F)(F)OC(F)(F)C(F)(F)OC(F)(F)F
not listed: [8] | [9] | [10]
inactive: all other assays above

CC(C)(C)c1ccccc1OP(=O)(Oc1ccccc1)Oc1ccccc1
inactive: [6]
active: [10] 26.2 µM | [8] 17.5 µM | [1] 28.3 µM | [2] 25.2 µM | [9] 3.09 µM | [4] 29 µM | [5] 28.2 µM

CO/N=C(/C(=O)OC)c1ccccc1COc1ccccc1C
active: [10] 13.4 µM | [8] 14.2 µM | [3] 33.2 µM | [7] 82.5 µM | [9] 2.98 µM

CCOP(=S)(OCC)SCSCC
inactive: [10] | [8] | [3] | [7]
active: [9] 78.4 µM

O=C(O)C(F)(OC(F)(F)C(F)(F)C(F)(F)F)C(F)(F)F (stereo not drawn)
active: [9] 6.27 µM
not listed: [10]
inactive: all other assays above

CCOP(=S)(S)OCC
inactive: [1] | [2] | [4] | [5] | [6]

O=S(=O)(F)C(F)(F)C(F)(F)C(F)(F)C(F)(F)C(F)(F)C(F)(F)C(F)(F)C(F)(F)F
inactive: [1] | [2] | [4] | [5] | [6]

OCC(F)(F)OC(F)(F)C(F)(F)OC(F)(F)CO
inactive: [1] | [2] | [4] | [5] | [6]

ClC(Cl)=C(c1ccc(Cl)cc1)c1ccccc1Cl
active: [1] 4.93 µM | [2] 7.34 µM | [4] 32.2 µM | [5] 31.4 µM | [6] 9.45 µM

CC(O)C(F)(F)C(F)(F)F (stereo not drawn)
inactive: [1] | [2] | [4] | [5] | [6]

CC(C)Nc1ccc(Nc2ccccc2)cc1
active: [1] 26 µM | [2] 20 µM | [4] 4.55 µM | [5] 5.05 µM | [6] 30.5 µM

OCC(F)(F)OC(F)(F)C(F)(F)OC(F)(F)C(F)(F)OC(F)(F)CO
active: [4] 22.8 µM and 20.7 µM
inactive: [1] | [2] | [5] | [6]

CCCCC(CC)COC(=O)c1c(Br)c(Br)c(Br)c(Br)c1C(=O)OCC(CC)CCCC (stereo not drawn)
inactive: [1] | [2] | [4] | [5] | [6]

O=c1ssc(Cl)c1Cl
active: [1] 7.5 µM | [2] 9.69 µM | [4] 6.3 µM | [5] 6.44 µM | [6] 11.4 µM

CCCCOCCOP(=O)(OCCOCCCC)OCCOCCCC
inactive: [1] | [2] | [4] | [5] | [6]

C=CC(=O)OCC(CC)(COC(=O)C=C)COC(=O)C=C
active: [1] 4.69 µM | [2] 4.87 µM | [4] 1.87 µM | [5] 2.34 µM | [6] 4.36 µM

Nc1ccc([N+](=O)[O-])cc1Cl
inactive: [1] | [2] | [4] | [5] | [6]

N#Cc1cc([N+](=O)[O-])ccc1N
inactive: [1] | [2] | [4] | [5] | [6]

c1ccc2c(c1)sc1ccccc12
inactive: [1] | [2] | [4] | [5] | [6]

Cc1c([N+](=O)[O-])cc2c(c1[N+](=O)[O-])C(C)(C)CC2(C)C
active: [4] 20 µM | [5] 20 µM
inactive: [1] | [2] | [6]

COC(=O)C(F)(F)C(F)(F)OC(F)(C(F)(F)F)C(F)(F)OC(F)=C(F)F (stereo not drawn)
inactive: [1] | [2] | [4] | [5] | [6]

O=S1(=O)OCC2C(CO1)C1(Cl)C(Cl)=C(Cl)C2(Cl)C1(Cl)Cl (stereo not drawn)
active: [4] 28.3 µM | [5] 20 µM
inactive: [1] | [2] | [6]

COP(N)(=S)OC
inactive: [1] | [2] | [4] | [5] | [6]

CCOP(=S)(NC(C)C)Oc1ccccc1C(=O)OC(C)C (stereo not drawn)
active: [4] 28.7 µM | [5] 20 µM
inactive: [1] | [2] | [6]

NC(=O)C(F)(F)C(F)(F)F
inactive: [1] | [2] | [4] | [5] | [6]

CC(Cl)CN(C)C (stereo not drawn)
inactive: [1] | [2] | [4] | [5] | [6]

O=C(O)C(F)(F)C(F)(F)C(=O)O
inactive: [1] | [2] | [4] | [5] | [6]

O=P(OCC(Br)CBr)(OCC(Br)CBr)OCC(Br)CBr (stereo not drawn)
active: [4] 27.7 µM | [5] 27.7 µM
inactive: [1] | [2] | [6]
